These results are taken from PubChem BioAssay AID449739 (Vanderbilt High Throughput Screening Facility, 2010).

About 4,200 (4.2%) of roughly 100,000 compounds were called active. This is one part of a sample in which actives are shown more often than they occur.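 Rule for the calls: active = single-dose well whose peak fluorescence ratio is a statistical outlier from its plate by either plate-standardised score or position-corrected B-score; inactive = the rest.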

In the experiment the target is Voltage-dependent T-type calcium channel subunit alpha-1H (Homo sapiens) (UniProt O95180). In words: Cav3.2 calcium influx blockers – cell-based, Fluo-4 calcium fluorescence, FDSS, MLSMR library, primary screen (AID 449739). The following applies: Cav3.2-expressing cells, at 10 µM, hits give low values.
Voltage-dependent T-type calcium channel subunit alpha-1H (Homo sapiens), sequence (O95180 whole entry, looked up): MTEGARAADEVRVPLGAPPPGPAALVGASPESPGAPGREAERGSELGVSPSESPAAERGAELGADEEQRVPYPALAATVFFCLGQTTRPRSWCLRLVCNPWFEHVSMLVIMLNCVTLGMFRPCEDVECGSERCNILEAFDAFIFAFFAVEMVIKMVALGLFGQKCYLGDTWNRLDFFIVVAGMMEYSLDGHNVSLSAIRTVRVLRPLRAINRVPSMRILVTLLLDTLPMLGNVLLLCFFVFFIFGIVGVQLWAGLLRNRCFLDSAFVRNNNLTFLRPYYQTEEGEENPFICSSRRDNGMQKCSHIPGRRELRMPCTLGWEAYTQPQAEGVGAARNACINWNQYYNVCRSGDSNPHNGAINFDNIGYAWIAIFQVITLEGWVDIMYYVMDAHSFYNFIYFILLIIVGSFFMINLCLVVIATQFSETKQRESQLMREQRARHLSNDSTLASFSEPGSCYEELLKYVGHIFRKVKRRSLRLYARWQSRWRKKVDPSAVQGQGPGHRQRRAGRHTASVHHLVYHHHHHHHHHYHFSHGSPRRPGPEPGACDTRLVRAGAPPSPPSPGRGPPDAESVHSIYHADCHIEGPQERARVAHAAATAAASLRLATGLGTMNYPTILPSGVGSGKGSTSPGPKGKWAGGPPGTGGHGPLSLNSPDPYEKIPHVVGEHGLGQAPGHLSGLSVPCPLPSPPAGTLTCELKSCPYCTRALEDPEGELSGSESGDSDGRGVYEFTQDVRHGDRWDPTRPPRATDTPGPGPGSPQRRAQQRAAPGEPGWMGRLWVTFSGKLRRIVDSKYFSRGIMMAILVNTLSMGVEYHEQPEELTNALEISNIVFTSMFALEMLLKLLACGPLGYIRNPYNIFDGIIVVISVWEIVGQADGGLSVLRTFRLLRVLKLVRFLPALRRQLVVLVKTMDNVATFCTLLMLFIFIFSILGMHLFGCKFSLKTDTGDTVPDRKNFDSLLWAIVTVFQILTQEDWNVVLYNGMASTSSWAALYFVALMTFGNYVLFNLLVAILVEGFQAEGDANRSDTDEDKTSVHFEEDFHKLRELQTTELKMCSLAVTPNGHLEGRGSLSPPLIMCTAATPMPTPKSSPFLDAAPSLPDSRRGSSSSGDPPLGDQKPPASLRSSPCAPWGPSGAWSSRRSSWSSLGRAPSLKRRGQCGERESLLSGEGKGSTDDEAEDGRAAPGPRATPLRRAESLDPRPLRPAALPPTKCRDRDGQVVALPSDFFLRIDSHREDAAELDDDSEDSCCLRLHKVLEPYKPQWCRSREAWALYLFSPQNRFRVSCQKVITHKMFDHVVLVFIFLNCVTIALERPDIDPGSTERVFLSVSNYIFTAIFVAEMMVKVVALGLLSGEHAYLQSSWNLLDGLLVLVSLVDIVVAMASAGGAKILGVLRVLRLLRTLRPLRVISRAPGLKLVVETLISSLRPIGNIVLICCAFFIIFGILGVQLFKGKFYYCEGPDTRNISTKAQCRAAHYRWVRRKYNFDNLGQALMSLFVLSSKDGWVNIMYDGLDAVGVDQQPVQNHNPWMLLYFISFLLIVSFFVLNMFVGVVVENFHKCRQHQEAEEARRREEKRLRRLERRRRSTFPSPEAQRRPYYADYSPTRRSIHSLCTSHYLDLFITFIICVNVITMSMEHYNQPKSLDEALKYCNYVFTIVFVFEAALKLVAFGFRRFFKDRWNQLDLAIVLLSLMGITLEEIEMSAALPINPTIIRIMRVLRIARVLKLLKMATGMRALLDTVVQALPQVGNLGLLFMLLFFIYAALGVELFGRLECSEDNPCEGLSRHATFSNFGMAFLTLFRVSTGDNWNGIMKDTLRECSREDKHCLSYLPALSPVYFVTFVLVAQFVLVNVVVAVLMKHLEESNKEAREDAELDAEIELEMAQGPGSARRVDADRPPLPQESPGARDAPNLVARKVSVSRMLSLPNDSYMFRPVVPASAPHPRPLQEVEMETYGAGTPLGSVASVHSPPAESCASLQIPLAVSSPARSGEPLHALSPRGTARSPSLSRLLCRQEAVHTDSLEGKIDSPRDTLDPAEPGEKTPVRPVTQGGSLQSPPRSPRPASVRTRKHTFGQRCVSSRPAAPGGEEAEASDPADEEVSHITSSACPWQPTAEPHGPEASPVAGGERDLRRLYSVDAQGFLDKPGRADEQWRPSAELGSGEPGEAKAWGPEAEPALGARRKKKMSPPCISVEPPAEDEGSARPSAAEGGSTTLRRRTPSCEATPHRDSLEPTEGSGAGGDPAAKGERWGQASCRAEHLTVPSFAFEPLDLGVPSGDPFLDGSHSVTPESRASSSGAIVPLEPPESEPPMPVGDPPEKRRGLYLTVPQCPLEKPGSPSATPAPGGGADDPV
Regarding `COC(=O)c1cc(Cl)c(NC(=O)c2ccco2)cc1OC`, the B-score was -0.41 (inactive).

For `Cn1nc(C(F)(F)F)c(C(=O)Nc2cccc(C(F)(F)F)c2)c1SCc1ccc(Cl)cc1`, the B-score was -4.7 (inactive).

In the case of `COCCNC(=O)c1ccccc1-c1nc(-c2ccccc2Cl)no1`, the B-score was -0.0406 (inactive).

`CCN(c1ccccc1)S(=O)(=O)c1ccc(NC(=O)C(C)(C)C)cc1`: the B-score was -0.778 (inactive).

On to `CC[C@@H](C)[C@@H](C(=O)N1CCN(C(=O)OC(C)(C)C)CC1)n1cc(CCC(=O)O)nn1`, for which the B-score is 1.09 (inactive).

With `Cn1c(=N)n(CC(O)c2ccccc2)c2ccccc21` (stereo not given), the B-score was 0.141 (inactive).

As to `CC(=O)N1CCN(C(=O)Nc2cccc(C(F)(F)F)c2)CC1`, the B-score is 0.454 (inactive).

Turning to `CN(c1ccc(C(=O)NCc2ccccn2)cc1)S(C)(=O)=O`, the B-score is 0.091 (inactive).

In the case of `CCN(CC)C(=O)CN(c1cccc(OC)c1)S(=O)(=O)c1ccc(C)cc1`, the B-score was 0.247 (inactive).

Regarding `Cc1ccc(C)c(N2CCN(C(=O)CCCCn3c(=O)[nH]c4ccccc4c3=O)CC2)c1`, the B-score is -8.03 (active).

As to `CSc1nsc(SC)c1NC(=O)OC1CCCCC1`, the B-score is -4.23 (active).

Regarding `CC(C)(C)Oc1ccccc1Nc1nc(NCCO)nc(N2CCCC2)n1`, the B-score was 0.107 (inactive).

For `CC(Cc1cccs1)NC(=O)NC1CCCCC1` (stereo not given), the B-score is -2.2 (inactive).

Regarding `CCOC(=O)Cc1csc(NC(=O)C(C)(C)C)n1`, the B-score was 0.211 (inactive).

For `CC(/C=C/C1(O)C(C)CC(=O)CC1(C)C)OC1OC(CO)C(O)C(O)C1O` (stereo not given), the B-score is 0.424 (inactive).

With `NS(=O)(=O)c1ccc(Nc2nc(-c3ccccc3)cs2)cc1`, the B-score is 0.0269 (inactive).

For `Clc1cccc(-c2nc3nc4ccccc4nc3n2Cc2ccco2)c1`, the B-score was -2.21 (inactive).

With `O=C(CCNS(=O)(=O)c1ccccc1C(F)(F)F)NCc1ccc2c(c1)OCO2`, the B-score was -0.223 (inactive).

On to `C1=C(CCNc2ncnc3c2cnn3-c2ccccc2)CCCC1`, for which the B-score is -0.0964 (inactive).

On to `CCS(=O)(=O)n1nc(-c2ccc(OC)cc2)nc1SC`, for which the B-score was -0.316 (inactive).

In the case of `Cc1ccc(-c2cc(=O)c3ccc(Cl)cc3[nH]2)cc1`, the B-score is -0.0223 (inactive).

For `O=C(c1ccccc1Oc1ccccc1)N1CCN(c2ccc(F)cc2)CC1`, the B-score is -4.99 (active).

Regarding `O=C(O)c1cnn2c(C(F)(F)F)cc(-c3ccccc3)nc12`, the B-score is 1.18 (inactive).

`O=C(CSc1nnc(-c2c[nH]c3ccccc23)o1)c1ccccc1`: the B-score is 0.381 (inactive).

Regarding `CCO[C@H]1OC(C(=O)N2CCOCC2)=C[C@@H](c2ccc3c(c2)OCO3)[C@@H]1CCCO`, the B-score was -0.694 (inactive).

With `CC1=C(N2CCN(c3ncccn3)CC2)CCC1=O`, the B-score is 0.282 (inactive).

Regarding `CCOC(=O)CSc1ncc(-c2cccc(Cl)c2)cn1`, the B-score is 0.28 (inactive).

For `Cc1ccc(-c2nn(-c3ccccc3)cc2/C=N/NC(=O)c2ccc3c(c2)OCO3)cc1`, the B-score is -3.75 (inactive).

Turning to `Cc1cc(C(=O)OCC(=O)NCc2ccco2)c(C)n1-c1ccccc1`, the B-score was -4.45 (active).

As for `NC(=O)CC[C@@H]1NC(=O)[C@H](CO)NC(=O)c2cc([N+](=O)[O-])cc(I)c2NCC[C@@H](C(N)=O)NC1=O`, the B-score was 0.984 (inactive).

`Cc1ccc(-c2csc(N(Cc3ccco3)C(=O)c3cccs3)n2)cc1`: the B-score is -1.85 (inactive).

`NC(=O)C1=C[C@H](c2csc3ccccc23)C[C@H](OCc2ccc(CO)cc2)O1`: the B-score is 0.00737 (inactive).

Take `Cc1ccc(CNC(=O)c2ccc3c(c2)S(=O)(=O)c2ccccc2C3=O)cc1`: the B-score was 0.00734 (inactive).

Consider `COc1ccc(OC)c(/C=N/NC(=O)CSc2nnc(C)n2-c2ccccc2)c1`, for which the B-score is 2 (inactive).

For `CC1CC(C)CN(CC(=O)N2c3ccccc3CCc3ccccc32)C1` (stereo not given), the B-score was -3.85 (inactive).

With `CC(=O)Nc1ccn(Cc2c(F)cccc2Cl)n1`, the B-score was -0.881 (inactive).

For the compound `C=CCSc1nnc2c(n1)-c1cccc3cccc-2c13`, the B-score is 0.673 (inactive).

`CC(C)C(=O)Nc1cccc(NC(=S)NC(=O)C(c2ccccc2)c2ccccc2)c1`: the B-score was -5.49 (active).

As for `CCn1c(CSc2ncccn2)nnc1SCC(=O)N1c2ccccc2CC1C` (stereo not given), the B-score is 0.0736 (inactive).

`COCOc1cc(O)c(C(=O)/C=C/c2ccc(OCOC)c(OCOC)c2)c(OCOC)c1`: the B-score is 0.785 (inactive).

In the case of `O=C(NC1CCCCC1)N1CCc2[nH]c3ccccc3c2C1`, the B-score was -0.408 (inactive).

With `Cc1cccc(NC(=S)Nc2ccc(Br)cc2)c1`, the B-score was -1.14 (inactive).

Take `CCN(CC)C(=O)CC(c1ccc2c(c1)OCO2)c1c(OC)cc(OC)c2c(-c3ccccc3)cc(=O)oc12` (stereo not given): the B-score was -1.45 (inactive).

In the case of `O=C(NCCc1ccccc1)c1ccc(OCCOc2ccccc2)cc1`, the B-score is -0.578 (inactive).

For `COC(=O)Cn1c2ccc(C)cc2c2nc(C)sc21`, the B-score was 1.71 (inactive).

On to `Cc1ccc(C(=O)N/N=C/c2sc(=O)n(Cc3cccc(C(=O)O)c3)c2Cl)cc1`, for which the B-score is 2.4 (inactive).

`CC(C)(C)c1nc2ccccc2c(=O)n1N1C(=O)c2ccccc2C1=O`: the B-score is -0.127 (inactive).

As to `CC(=O)c1nn(-c2cccc(Br)c2)cc1C(=O)c1cccc2ccccc12`, the B-score is -4.57 (active).

For `Clc1ccc(Cn2ncc3c(NCc4cccnc4)ncnc32)cc1`, the B-score was -4.69 (active).

`O=C(Nc1ccccc1)c1cccnc1Nc1ccccc1`: the B-score is 0.697 (inactive).

On to `CC1(C)CC(=O)C2=C(C1)N=C1SCCC(=O)N1C2c1ccc(C(F)(F)F)cc1` (stereo not given), for which the B-score is -1.88 (inactive).

`COc1ccc(C(=O)CN(C(=O)c2ccc(Cl)cc2)N2C(=O)c3ccccc3C2=O)cc1`: the B-score was -1.99 (inactive).

With `CCCc1nc2ccccc2c(=O)n1NC(=O)c1c(O)c2ccccc2[nH]c1=O`, the B-score is -3.3 (active).

With `Cc1nc(NC(=O)c2cccc(Cl)c2)sc1-c1csc(Nc2cccc(Cl)c2)n1`, the B-score is 1.63 (inactive).

For `C=CCn1c(SCn2nnc3ccccc3c2=O)nnc1-c1ccc(Cl)cc1`, the B-score is -1.02 (inactive).

Turning to `Cc1ccccc1N/N=C/c1ccc(N2CCOCC2)cc1`, the B-score was 0.0508 (inactive).

In the case of `COc1ccc(SCCN2CCN(CC(C)C)CCC2=O)cc1`, the B-score was 0.677 (inactive).

For `C=CCCN(Cc1ccccc1)S(=O)(=O)c1ccccc1Br`, the B-score was 0.0805 (inactive).

`COc1ccc(-c2nc3c(s2)CCc2onc(-c4ccc(Br)cc4)c2-3)cc1`: the B-score is 0.734 (inactive).

For the compound `c1ccc(-c2ccnc3nc(-n4cccc4)nn23)cc1`, the B-score is 0.354 (inactive).

`O=C(Nc1ccc(-c2csc(Nc3cccc(C(F)(F)F)c3)n2)cc1)c1cccc(C(F)(F)F)c1`: the B-score was 0.00365 (inactive).

As to `Cc1nc(C(=O)Nc2ccc(Cl)cc2)sc1C1(C)CC(c2ccccc2)=NO1` (stereo not given), the B-score was 0.201 (inactive).

For `CCOc1ccc(-c2nnn(CC(=O)N3CCN(c4ccc(F)cc4)CC3)n2)cc1OCC`, the B-score was 0.122 (inactive).

Regarding `CC(=O)c1sc(NC(=O)c2cccc3ccccc23)nc1C`, the B-score is -0.12 (inactive).

As to `O=C(NCCCCc1ccccc1)C1CC(c2ccc([N+](=O)[O-])cc2)=NO1` (stereo not given), the B-score is -2.65 (inactive).

With `Clc1ccc(COn2c(-c3ccc(Cl)cc3Cl)nc3ncccc32)cc1`, the B-score is -5.63 (active).

As for `Cc1ccccc1NC(=O)CNc1ccccc1N1CCCCC1`, the B-score was -8.5 (active).

Regarding `CC(=O)Nc1ccccc1C(=O)C(=O)Nc1ccc(F)cc1`, the B-score is 0.288 (inactive).

Take `COc1cccc(C(=O)NNC(=O)c2ccccc2Br)c1`: the B-score was 0.232 (inactive).

In the case of `COc1ccc(C(=O)NC(=S)NNC(=O)CCc2ccccc2)cc1`, the B-score is -4.4 (active).

For `N/C(=N\OC(=O)CCC1CCCCC1)c1ccccn1`, the B-score is 0.693 (inactive).

`O=C(CCCN1C(=O)c2cccc3cccc(c23)C1=O)N1CCN(Cc2ccc3c(c2)OCO3)CC1`: the B-score was -2.86 (inactive).

As to `COC(=O)c1ccc(NC(=O)CSc2nnc(Cc3cccn3C)n2-c2ccc(F)cc2)cc1`, the B-score is -9.38 (active).

Regarding `O=C(c1ccc(Cl)cc1)c1cnc(Nc2ccccc2)s1`, the B-score is 0.657 (inactive).

As for `O=c1oc2cc(O)ccc2cc1-c1ccc(F)cc1`, the B-score is -0.437 (inactive).

Consider `Cc1ccccc1C(=O)N1CCC(C(=O)Nc2ccc(S(=O)(=O)N(C)C(C)C)cc2)CC1`, for which the B-score was 0.159 (inactive).

In the case of `CCC(C)NC(=O)CSC1=Nc2ccccc2C2=NC(CCC(=O)NCc3ccco3)C(=O)N12` (stereo not given), the B-score was 0.161 (inactive).

In the case of `CC1(C)C=C2[C@H]3CC[C@@H]4[C@@]5(C)CCC(=O)C(C)(C)[C@@H]5CC[C@@]4(C)[C@]3(C)CC[C@@]2(C(=O)O)CC1`, the B-score is -0.0499 (inactive).

Regarding `CNC(=O)CSc1nnc(CCc2ccccc2)n1-c1ccccc1`, the B-score is -0.00574 (inactive).

As for `CC(=O)C1=C(C)NC(C)=C(C(C)=O)C1c1cn(-c2ccccc2)nc1-c1cccs1`, the B-score was -3.89 (active).

For `Cc1cccc(NC(=O)C(C)N2C(=O)C3C4CC(C(Br)C4Br)C3C2=O)c1` (stereo not given), the B-score was -4.83 (active).

Regarding `CCCCn1ccnc1C(=O)c1cccc(S(=O)(=O)N2c3ccccc3CC2C)c1` (stereo not given), the B-score was -5.72 (active).

For `N#Cc1ccc(Oc2cc(C(F)(F)F)nc(-c3ccccn3)n2)cc1`, the B-score was -0.0658 (inactive).

On to `Cc1ccccc1NC(=O)c1ccccc1`, for which the B-score is 0.346 (inactive).

Consider `CC1(C)S[C@@H]2[C@H](NC(=O)COc3ccccc3)C(=O)N2C1C(=O)OCc1ccccc1` (stereo not given in full), for which the B-score was -1.43 (inactive).

In the case of `Cc1ccc(/C=N/NC(=O)c2sccc2OCc2ccc(F)cc2)cc1`, the B-score is -0.514 (inactive).

Take `COC(=O)CN(C(=S)Nc1ccc(Cl)cc1)C1CC(=O)N(c2ccc(OC)cc2)C1=O` (stereo not given): the B-score was -0.0552 (inactive).

As for `O=C(CN1CCN(S(=O)(=O)/C=C/c2ccccc2)CC1)NC(=O)NCc1ccco1`, the B-score is 0.253 (inactive).

Regarding `Cc1nc(C(=O)NCc2ccccc2)sc1C1(C)CC(c2cccnc2)=NO1` (stereo not given), the B-score is 0.0411 (inactive).

For the compound `CNC(=O)c1csc(-c2ccccc2)n1`, the B-score is 0.414 (inactive).
